15 compounds from PubChem BioAssay AID1347048 (National Center for Advancing Translational Sciences (NCATS), 2019) can be followed below.

Molecules are shown by their SMILES. The whole screen tested about 76,000 compounds, of which about 1,200 (1.6%) were called active. Roughly 4% stayed inconclusive and do not appear here. The entries come from a sample that favours actives as a whole. A number with no mark means an inactive call. Calls follow the shape of the full dose curve.
% is scaled to controls: 0 for no effect and ±100 for the full control effect; potency is read from the fitted curve at half-maximal effect.

The target of the test is Atrial natriuretic peptide receptor 1 (Homo sapiens) (UniProt P16066). In words: Natriuretic polypeptide receptor (hNpr1) antagonism - Primary qHTS. Also: nearly all actives have a fitted effect of over 60% in size. As to conditions: HEK293 hNpr1 GloSensor cGMP, ANP-stimulated luminescence; series mostly up to 70.6 µM; activity change, negative = inhibition: at the top concentration. From the text: Pruritus or itch, is an irritating skin sensation that creates a need to scratch, and ranges from mildly unpleasant and passing to acute and persistent sensations. […] Conventional treatments include topical anti-inflammatory agents, anti-histamines, and emollients, which are aimed at managing the itchy sensation and not the underlying disease. The treatment of pruritus remains a diagnostic and therapeutic challenge. Neurotransmission in the spinal cord from primary pruriceptors to second order neurons is a necessary step that eventually results in the sensation of itch. At this synapse, primary pruriceptors use the neuropeptide natriuretic polypeptide B (NppB) to activate its cognate receptor Natriuretic polypeptide receptor 1 (Npr1) on second order neurons. Inhibition of this step is a new potential strategy to inhibit acute and chronic itch. In order to identify small molecular compounds that can inhibit the Npr1 receptor we developed a high-throughput assay to probe inhibition of the receptor guanylate cyclase Npr1. The assay was designed taking advantage of Promega's GloSensor[TM] technology (Fan, F. et al. 2008). It involves the expression of a cyclic guanosine monophosphate (cGMP) biosensor, comprised of a firefly luciferase variant that was coupled to the cGMP binding domain of human phosphodiesterase 5A, and loading of cells with a cell-permeable luciferase substrate to monitor cGMP production by Npr1 in real time in live cells. In detail, we generated human embryonic kidney 293 cells stably expressing the human Npr1 and the cGMP GloSensor[TM] pGS-40F. Stimulating these cells with the Npr1 agonists human NppA or NppB, luciferase-induced light production could be detected in a dose-dependent manner. We also generated HEK293 cells stably expressing human Npr2 and pGS-40F and cells only expressing pGS-40F to conduct secondary counter screens. In these cells, NppC or sodium nitroprusside were used to stimulate Npr2 or soluble guanylate cyclase which is endogenously expressed in HEK293 cells, respectively. REFERENCE F. Fan, B. F. Binkowski, B. L. Butler, P. F. Stecha, M. K. Lewis, K. V. Wood, Novel genetically encoded biosensors using firefly luciferase. ACS Chem. Biol., 2008, 3: 346-351 .
Sequence of Atrial natriuretic peptide receptor 1 (Homo sapiens) (P16066 whole entry, looked up): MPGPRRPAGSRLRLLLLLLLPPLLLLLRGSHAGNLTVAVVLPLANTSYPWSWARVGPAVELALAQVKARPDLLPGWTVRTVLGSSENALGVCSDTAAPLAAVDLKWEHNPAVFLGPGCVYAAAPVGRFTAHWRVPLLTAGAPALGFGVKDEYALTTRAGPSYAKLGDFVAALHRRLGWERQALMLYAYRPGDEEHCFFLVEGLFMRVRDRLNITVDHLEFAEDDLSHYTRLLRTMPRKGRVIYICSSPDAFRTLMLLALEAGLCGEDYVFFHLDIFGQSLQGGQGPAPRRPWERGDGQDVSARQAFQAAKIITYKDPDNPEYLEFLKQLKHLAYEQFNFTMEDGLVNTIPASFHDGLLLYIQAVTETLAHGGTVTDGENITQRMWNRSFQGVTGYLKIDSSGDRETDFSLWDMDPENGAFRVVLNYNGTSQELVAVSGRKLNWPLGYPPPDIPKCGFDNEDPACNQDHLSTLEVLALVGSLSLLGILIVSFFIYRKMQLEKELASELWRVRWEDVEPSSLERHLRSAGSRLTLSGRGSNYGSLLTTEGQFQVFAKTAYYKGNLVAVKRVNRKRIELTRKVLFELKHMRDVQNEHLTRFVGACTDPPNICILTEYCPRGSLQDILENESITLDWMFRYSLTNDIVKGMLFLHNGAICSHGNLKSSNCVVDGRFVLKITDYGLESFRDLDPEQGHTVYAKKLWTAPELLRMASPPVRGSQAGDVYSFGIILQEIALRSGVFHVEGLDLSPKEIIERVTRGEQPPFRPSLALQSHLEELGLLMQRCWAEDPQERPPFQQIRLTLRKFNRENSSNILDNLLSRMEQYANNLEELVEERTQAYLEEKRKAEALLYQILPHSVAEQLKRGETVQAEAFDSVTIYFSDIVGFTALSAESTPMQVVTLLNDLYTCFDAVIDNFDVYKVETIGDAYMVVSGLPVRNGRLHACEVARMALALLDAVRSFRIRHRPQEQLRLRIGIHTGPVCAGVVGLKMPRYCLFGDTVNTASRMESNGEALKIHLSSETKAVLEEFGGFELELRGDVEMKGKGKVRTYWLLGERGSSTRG
PROTOCOL TABLES (as described by Inglese J, Shamu CE and Guy RK. 2007) SEQUENCE No. (e.g., 1, 2, 3, etc.); […] (e.g., Cells, Incubation, Reagent, etc.); VALUE and DESCRIPTION. GLOSENSOR PROTOCOL 1. Cells. Seed 1500 HEK293 cGMP-sensor cells expressing hNpr1 per well in 4uL into Greiner 1536-well white/solid bottom high base, tissue culture-treated plates. 2. Incubation. Incubate plated cells at 37C in 5% CO2, 95% RH overnight. 3. Reagent. Add 1uL per well GloSensor reagent from Promega (2% final concentration) or CO2 independent media vehicle control to respective columns of Greiner 1536-well plates. 4. Incubation. Incubate plated cells at room temperature for 2 h, protect from light. 5. Compounds. Library compounds and A-71915 control added at 23 nL per well, transferred by Pin Tool. 6. Incubation. Incubate plated cells for 30 min. at room temperature, protect from light. 7. Detector. GloSensor baseline pre-read luminescence measured using CCD-based camera (Viewlux). 8. Compound. Add 1uL of hNppA peptide to 0.1 nM final concentration to stimulate hNpr1 or CO2 independent media as vehicle control. 9. Incubation. Incubate treated cells at room temperature for 20 min., protect from light. 10. Detector. GloSensor post-hNppA luminescence measured using CCD-based camera (Viewlux). NOTES (numbers refer to Sequence numbers above) 1. HEK293 cells expressing hNpr1 and GIP/pGS-40F grown to 85-95% confluence (48-72 h) in T175 culture flasks (CO2 independent media supplemented with 10% FBS, 1% Pen/Strep antibiotics and 1 ug/mL puromycin). Trypsinize and harvest cells from T175 culture flasks and filter through 40 um cell strainer. Cells counted with Invitrogen Countess (30,000,000 - 50,000,000 cells/flask). […]
For `COc1cc2c(cc1OCc1ccccc1)NC(=O)C21CCN(C(=O)C(C)C)CC1`, the “activity change, negative = inhibition” value is -9.19%.
`COc1cc2c(cc1OCc1ccncc1)NC(=O)C21CCN(Cc2ccccn2)CC1`: the “activity change, negative = inhibition” value was -3.28%.
Still for that read-out and setting: to `COc1cc2c(cc1OCc1ccccc1)NC(=O)C21CCN(CCC(C)C)CC1` belongs -15.2%.
For the compound `CCCS(=O)(=O)NC[C@H]1C[C@@H]2CCN1C[C@@H]2c1cc(-c2ccccc2)nc(C)n1`, the “activity change, negative = inhibition” value is 1.77%.
For the compound `COc1cc2c(cc1Oc1ccccc1)NC(=O)C21CCN(c2ccnc(C)n2)CC1`, the “activity change, negative = inhibition” value is -18.9%.
Consider `Cc1nc(-c2ccccc2)cc([C@H]2CN3CC[C@H]2C[C@@H]3CNC2CCN(C)CC2)n1`, for which the “activity change, negative = inhibition” value is -2.27%.
Consider `CCC(CC)c1cc([C@H]2CN3CC[C@H]2C[C@@H]3CNS(=O)(=O)c2ccccc2C#N)nc(-c2ccncc2)n1`, for which the “activity change, negative = inhibition” value is -24.1% [at 46.3 µM].
For the compound `COc1cc2c(cc1Oc1cccc(N(C)C)c1)NC(=O)C21CCN(Cc2ccccn2)CC1`, the Potency was 10 µM (active).
As to `CCC(CC)c1cc([C@H]2CN3CC[C@H]2C[C@@H]3CNC(=O)NCc2ccccc2)nc(-c2ccncc2)n1`, the Potency is 11.2 µM (active).
As for `O=C(NCc1ccccc1)[C@H]1CN2CCC1C[C@@H]2Cn1cc(-c2ccc(F)cc2)nn1` (stereo not given in full), the “activity change, negative = inhibition” value was -8.5%.
Still for that read-out and setting: under `CN(Cc1ccccc1)C[C@H]1CN2CC[C@H]1C[C@@H]2CNC(=O)Nc1cccc(C#N)c1` stands 4.8%.
In the case of `COc1cc2c(cc1OCc1ccncc1)NC(=O)C21CCN(c2ncccn2)CC1`, the “activity change, negative = inhibition” value was 0.378%.
On to `COc1cc2c(cc1OCc1ccncc1)NC(=O)C21CCN(c2ncc(F)cn2)CC1`, for which the Potency was 20 µM (active).
For the compound `COc1ccc(C(=O)N2[C@H]3CC[C@@H]2c2cnc(-c4ccccc4)nc2C3)c(OC)c1`, the “activity change, negative = inhibition” value is -30.3% [at 46.3 µM].
Consider `Cc1nc(-c2ccccc2)cc([C@H]2CN3CC[C@H]2C[C@@H]3CNC2CCOCC2)n1`, for which the “activity change, negative = inhibition” value was 3.49%.
